Most compounds without a hit are left out; they make up all but 6.5% or so of the library.
Vaccinia Venus: inhibitors of vaccinia virus (Venus reporter); actives 0.46% (n = 330,000); Vaccinia virus Venus reporter expression, fluorescence; Potency, µM (series often up to 36.5 µM), inactives show at the highest dose activity change, negative = inhibition, most hits filed as inhibitors; AID 720580; calls by dose curve; tested in A549 cells; note: potency is the fitted concentration of half-maximal effect; nearly all actives have a fitted effect of over 30% in size
MARV entry inh: inhibitors of Marburg virus binding or cell entry. Potency, µM (top dose mostly 37.8 µM), inactives show at the highest dose activity change, negative = inhibition, usual class: inhibitors. AID 540276. actives 1.8% (n = 300,000). Marburg virus pseudotyped entry inhibition, cell reporter; calls by dose curve; tested in HEK293 cells; note: potency is the fitted concentration of half-maximal effect
Lassa entry inh: Lassa virus entry inhibition | Lassa virus pseudotype entry inhibition, cell reporter | Potency, µM (doses to about 37.9 µM), for inactives: at the top dose activity change, negative = inhibition, actives largely listed as inhibitors | actives 1.2% (n = 300,000) | AID 540256; calls by dose curve; tested in HEK293 cells; note: potency is the fitted concentration of half-maximal effect; nearly all actives have a fitted effect of over 50% in size
HCMV antiviral: inhibitors of human cytomegalovirus; HFF cells, HCMV-luciferase reporter, 72 h; active compounds read low; activity change, negative = inhibition, % at 57.5 µM; actives 4.5% (n = 410,000); in the data active = activity change below about -60%; inconclusive = no clear call, values can overlap the other calls; inactive = above about -39%
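Screen run at 2 compound doses on HFFs infected with reporter HCMV, MOI 1 PFU/cell. Luciferase activity from cell lysates at 72 h post infection gave inhibition relative to buffer-only and Salinomycin wells.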
Vaccinia mCherry: inhibitors of vaccinia virus infection (mCherry reporter signal). Vaccinia virus mCherry reporter infection, fluorescence. Potency, µM (titrated, usually from 36.5 µM), for the others: at the top dose activity change, negative = inhibition, usual class: inhibitors. actives 0.63% (n = 310,000). AID 720579; calls by dose curve; tested in A549 cells; note: potency is the fitted concentration of half-maximal effect; nearly all actives have a fitted effect of over 35% in size
FMDV inh: blocks foot and mouth disease virus | AID 1159524 | actives 1.2% (n = 410,000) | Potency, µM (titrated, usually from 57.9 µM), inactives show at the top dose activity change, negative = inhibition, most hits filed as inhibitors | FMDV antiviral cell-based qHTS; calls by dose curve; tested in HEK293T cells; note: read-out not given here; potency is the fitted concentration of half-maximal effect; nearly all actives have a fitted effect of over 45% in size
The depositor's hits bear a star; i = inactive; u = inconclusive; x = no result shown; [ ] = another dose, or the depositor's remark. % is set by controls: 0 for no effect and ±100 for the full control effect.

SMILES	Vaccinia Venus	MARV entry inh	Lassa entry inh	HCMV antiviral	Vaccinia mCherry	FMDV inh
Cc1ccc2nc(C)cc(C(=O)NC3CCCCCC3)c2c1	x	x	x	6	x	-13%
CC1=NN(c2nc(-c3ccc(C)cc3)cs2)C(=O)C1N=Nc1cccc(O)c1 (stereo unspecified)	8%	u	3%	-25	-5%	-27%
COc1cnc(-c2ccccn2)nc1Sc1ccccc1Cl	x	-3%	u	-98*	x	u
CCOC(=O)c1c(C)[nH]c(C(=O)OCC(=O)N2c3ccccc3CC2C)c1C (stereo unspecified)	-28%	u	u	-30	u	u
CNc1nc(-c2ccc(S(=O)(=O)N3CCCCC3)cc2)cs1	x	x	x	74	x	-23%
CCN(CC)c1ccc(/C=C2\C=Cc3ccccc32)cc1	-4%	x	x	x	-4%	x
Clc1ccc(-c2nnc3c4ccccc4nc(N4CCOCC4)n23)cc1Cl	-23%	u	0%	-90*	15%	-21%
CCCCCCCSc1cc(OC)c(CCN(C)C)cc1OC	10µM*	u	u	-26	u	-17%
CCOc1ccc(N(CC(=O)NC2CC3CCC2C3)S(=O)(=O)c2ccc(C)cc2)cc1 (stereo unspecified)	x	x	x	5	x	-16%
Cc1ccc(C2=CN(CCC(=O)O)C(=O)C2)cc1	x	x	x	26	x	x
S=C(NN=Cc1ccccn1)N(Cc1ccccn1)Cc1ccccn1	u	1.3µM*	u	-77*	5.6µM*	-15%
COc1ccc(Oc2nc(-c3ccccn3)nc3ccccc23)cc1	u	u	u	-70*	4.5µM*	3%
c1ccc2c(c1)cnc1ccccc12	-15%	22%	4%	-3	i	23%
CC1(C)CC(=O)c2cc(C(=O)O)c(=O)n(-c3ccccc3)c2C1	x	u	-2%	-22	x	4%
O=C(Nc1ccc2nc(SCC(=O)N3CCCC3)sc2c1)c1ccc(F)cc1	-12%	-3%[46.1 µM]	-22%[46.1 µM]	25	-7%	-9%
Cc1ccc(-c2c3c(nc4sc(C(N)=O)c(N)c24)CCC3)cc1	-22%	-11%	2%	-87*	x	-24%
O=C(CSc1nc(-c2ccccc2)c(-c2ccccc2)[nH]1)N1CCN(S(=O)(=O)c2ccccc2)CC1	x	u	-25%	-88*	x	u
Cn1c(SCc2ccc(F)cc2)nc2ccc(C(=O)NCc3ccc(F)cc3)cc21	-22%	u	x	-69*	-16%	u
CCc1nc2ccccc2c(C(=O)OCC(=O)Nc2cccc(S(=O)(=O)NC3=NCCCCC3)c2)c1C	u	u	22µM*	u	u	25µM*
Cc1ccc(-n2ncc3c(N4CCC5(CC4)OCCO5)ncnc32)c(C)c1	-7%	x	x	54	-2%	40µM*
Cc1ccc(-c2cc(-c3ccccc3)no2)c(O)c1	0%	u	5µM*	3	-13%	u
CCCC1=Nc2cc(C(=O)NCCCN(CC)CC)ccc2Sc2ccccc21	-12%	u	u	-11	-12%	-23%
COc1ccc(C2=Nn3c(nnc3-c3ccccc3F)SC2)cc1OC1CCCC1	x	x	x	-75*	x	-39%
O=S(=O)(NN=C1CCCCCCC1)c1ccccc1	-14%	x	x	2	-19%	49%
CC(=O)c1cccc(NC(=O)CSc2nnc(C(C)N(C)C)n2-c2ccc(F)cc2)c1 (stereo unspecified)	-12%	-23%[46.1 µM]	-3%[46.1 µM]	3	-23%	8%
SMILES	Vaccinia Venus	MARV entry inh	Lassa entry inh	HCMV antiviral	Vaccinia mCherry	FMDV inh
O=C(Cc1cccs1)N1CCC(c2nc3c(nnn3Cc3ccc(F)cc3)c(=O)[nH]2)CC1	x	-6%	-9%	-95*	x	-13%
COc1ccccc1C(=O)NC(=S)Nc1ccc(NC(=O)c2ccco2)cc1	-3%	u	-2%[46.1 µM]	-75*	-3%	-2%
O=C(O)c1cc(N/N=C/c2ccc(N3CCOCC3)cc2)ccc1Cl	x	x	x	113	x	14µM*
O=C(NN=Cc1ccc(N(CCCl)CCCl)cc1)c1cccc([N+](=O)[O-])c1	-24%	u	u	-39	i	-7%
CN(C)/C=C/c1c([N+](=O)[O-])c2ccc(O)cc2n1-c1ccccc1	7%	1%[46.1 µM]	-14%	-31	-8%	-28%
O=C(/C=C/c1ccc2c(c1)OCO2)Nc1nc(-c2ccc(F)cc2F)cs1	x	3%	18%	x	x	x
COc1cc2c(cc1[N+](=O)[O-])-c1ccc([N+](=O)[O-])cc1C2=NNC(N)=S	-20%	x	x	x	i	0%
COCCn1c(C)cc(O)c(C(c2ccccc2F)N2CCN(c3ccccc3)CC2)c1=O (stereo unspecified)	-4%	x	0%[46.1 µM]	-11	-15%	-23%
CS/C(Nc1cc(Cl)ccc1Cl)=C(/C#N)C(=O)c1ccco1	-18%	u	5µM*	97	-24%	u
CCN1/C(=C/c2sc(-c3ccccc3C)c[n+]2C)Sc2ccccc21	u	u	u	-97*	u	11µM*
O=C1c2c(O)cccc2[C@H]([C@@H]2O[C@H](CO)[C@@H](O)[C@H](O)[C@H]2O)c2cc(CO)cc(O)c21	-27%	x	x	x	i	-9%
Cc1oc(-c2ccc(Cl)cc2)nc1CS(=O)CC(=O)NC1CCCC1 (stereo unspecified)	-10%	1%[46.1 µM]	9%[46.1 µM]	-13	i	14%
C=C(C)C1CC23C(=O)[C@]4(C(=O)c5ccccc5)C[C@@]5(C)CCC(CC2C1(C)C)(C4=O)[C@@]35OC (stereo partly specified)	x	9%[14.2 µM]	x	x	x	x
COc1ccc(C)cc1-n1c(C)cc(C=O)c1C	-5%	-10%[46.1 µM]	-16%	u	-8%	-4%
CCOC(=O)Nc1ccc(NS(=O)(=O)c2ccc(C)cc2)cc1	-23%	-20%	12µM*	56	-7%	42%
CCC(=O)NC(c1cccs1)c1cc([N+](=O)[O-])c2cccnc2c1OC (stereo unspecified)	x	x	x	-87*	x	-7%
COc1ccc(N2CC(C)(C)C[C@@H]2/C=C/C(=O)OC(C)(C)C)cc1	x	x	x	-13	x	x
COc1cc(/C=N/N2C(=O)C3C4c5ccccc5C(c5ccccc54)C3C2=O)ccc1O (stereo unspecified)	-12%	u	13µM*	25	-5%	-13%
CCOC(=O)c1c(C)[nH]c(CCC(=O)Nc2ccccc2OCC)c1C	-2%	x	-2%[46.1 µM]	u	0%	-21%
O=C(Nc1ccc2nc3n(c(=O)c2c1)CCCCC3)C(=O)N1CCN(c2ccc(F)cc2)CC1	u	x	x	u	-16%[7.34 µM]	-24%
C=CCc1cccc(/C=N/NC(=O)CCCNc2ccc(C)cc2)c1O	u	u	u	12	13µM*	-3%
CC(C)(C)c1cc[n+](C2=C([O-])c3ccccc3C(=O)/C2=N\S(=O)(=O)c2ccccc2)cc1	-21%	9%[14.2 µM]	-4%	-4	-17%	u
COC(=O)c1nc(NC(=O)c2ccccc2Br)n[nH]1	-14%	-14%[46.1 µM]	-2%[46.1 µM]	25	i	20µM*
O=C(NCCCN1CCOCC1)c1ccc(-n2nc(C(F)(F)F)cc2-c2cccs2)cc1	u	u	-9%	-67*	u	u
CC(=O)c1c(C)[nH]c(C(=O)CN(C)CC(=O)Nc2ccccc2Cl)c1C	-10%	u	u	-15	-14%	u
C=CCN1C(=O)NC(=O)/C(=C/C=C/c2ccccc2)C1=O	21%	17%	18%	-112*	-13%	u
